Bioassay records from PubChem.
The list is not random: actives were taken first. Their share in the collection is about 20%.
CHX counter: counter-screen for Shiga toxin inhibitors: cycloheximide protein synthesis inhibition; cell reporter, cycloheximide protein synthesis inhibition counterscreen; max response, %; 12% of 300,000 active; AID 2314; in the data active means max response mostly above about 13%, no sharp cut-off; inactive means mostly below about 14%; further: read at 38.3 µM for the half of the compounds with a filed dose
Shiga toxin inh: Shiga toxin inhibition. Vero cells, Shiga toxin protein synthesis inhibition reporter. inhibition, % at 38.7 µM. 9.2% of 290,000 active. AID 2315; in the data active means inhibition mostly above about 28%, no sharp cut-off; inactive means mostly below about 43%
HCMV antiviral: inhibitors of human cytomegalovirus | HFF cells, HCMV-luciferase reporter, 72 h; hits give low values | activity change, negative = inhibition, % at 57.5 µM | 4.5% of 410,000 active; in the data active means activity change below about -60%; inconclusive means no clear call, values can overlap the other calls; inactive means above about -39%
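Two-dose cell screen: HFF monolayers treated with compounds and infected with luciferase-expressing HCMV at 1 PFU/cell, 72 h at 37C, then lysed for luciferase measurement.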
Pf growth 48h: P. falciparum growth inhibition at 48 hours (one generation) | 5.9% of 310,000 active | P. falciparum luciferase growth in erythrocytes, 48 h | Potency, µM (series often up to 28.7 µM), usual class: inhibitors | AID 504832
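Here the parasites carry a stable luciferase gene and grow inside erythrocytes in Albumax-based RPMI medium with compound for one erythrocytic cycle. Activity is scored as loss of luminescent signal.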
Pf growth 96h: inhibits malaria parasite growth, 96 h. P. falciparum luciferase reporter growth, 96 h. Potency, µM (top dose mostly 28.7 µM), actives largely listed as inhibitors. 6.9% of 320,000 active
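Delayed-death screen, second-generation endpoint: infected erythrocytes, 2% hematocrit, 0.05% parasitemia final; 96 hours at 37 C, 5% CO2; luciferase detection reagent; luminescence decrease equals reduced growth.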
Hits are given with their value; . = inactive; ? = inconclusive; / = not tested or not shown; + = active, no number; [ ] = another dose, or the depositor's remark. Unless noted, the call rests on the fitted dose curve; in most records, active means well fitted inhibition curve with a large enough effect; inconclusive means small, poorly fitted or top-dose-only effect, or another doubt; inactive means no such curve, though single readings can be large or run the other way.

SMILES | CHX counter | Shiga toxin inh | HCMV antiviral | Pf growth 48h | Pf growth 96h
Cn1c(Cc2ccccc2)nnc1SCc1cc(=O)n2ccsc2n1 | . | . | -63 | . | .
Cc1ccc(Cn2ccsc2=NC(=O)COC(=O)c2ccc(O)cc2O)cc1 | 38 | 135 | -79 | ? | ?
NN1C(=O)/C(=C2/Sc3ccccc3N2CCCS(=O)(=O)O)SC1=S | . | . | . | . | .
COc1ccc(N2CC(NC(=O)C3CCCCC3)CC2=O)cc1 (centres undefined) | / | / | . | / | /
C=C(C)CNC(=S)N/N=C/c1ccco1 | . | . | -61 | ? | ?
O=C(NCCc1ccccc1)C1CCN(c2nc3ccccc3o2)CC1 | . | . | . | . | .
O=C(COC(=O)c1cccc(Cl)c1)Nc1cc(Cl)ccc1Oc1ccccc1 | . | . | . | . | .
CCCC(C)C1(CC)C(=O)NC(=Nc2ccccc2OC)NC1=O (centres undefined) | . | . | . | . | 10µM
COC(c1ccccc1)c1nnc(CCC(=O)N(C)Cc2cccc(-n3cccn3)c2)o1 (centres undefined) | 33 | 107 | . | . | .
COc1ccc(NC(=O)CS(=O)CC(=O)Nc2ccc(OC)c(OC)c2)cc1 (centres undefined) | . | . | . | / | .
COc1ccc2ncc(OC(C)=O)cc2c1 | 14 | . | . | . | .
NS(=O)(=O)c1ccc(N=Nc2c(O)[nH]c(=S)[nH]c2=O)cc1 | . | . | . | ? | ?
CCc1ccc(NC(=O)CN2C(=O)c3ccccc3Sc3ccc(C(=O)N4CCCC4)cc32)cc1 | / | / | . | / | /
Cc1ccc2c(c1)sc1nc(=O)n(-c3cccc(Cl)c3)c(=O)n12 | 19 | . | . | . | .
Cc1ccc(-c2ccc(=O)n(CCC(=O)N3CCC4(CC3)OCCO4)n2)cc1 | 46 | 138 | . | . | ?
O=C(COC(=O)c1ccccc1F)c1ccc(-n2nncc2-c2ccco2)cc1 | 21 | . | . | / | ?
CC(NC(=O)Nc1ccc(Cl)cc1)c1ccc2c(c1)OCO2 (centres undefined) | . | . | . | . | .
CC(=O)NC(C)Cc1ccccc1 (centres undefined) | . | . | . | / | .
O=C(NC1CCN(S(=O)(=O)c2ccccc2)CC1)C1CCCCC1 | . | . | . | . | .
O=[n+]1c2c(n([O-])c3cc(F)c(N4CCCC4)cc31)CCCC2 | 30 | 61 | . | . | ?
COC1C(OC(=O)/C=C/C=C/C=C/C=C/C(=O)O)CCC2(CO2)C1C1(C)OC1CC=C(C)C (centres undefined) | / | / | / | 0.0038µM | ?
COc1cc(OC)cc(C(=O)N2CCC(C(=O)NCCc3ccccc3)CC2)c1 | 24.3 | / | . | . | .
COc1ccc(C(=O)C2CCCN(Cc3ccon3)C2)c(OC)c1 (centres undefined) | . | . | . | . | ?
CC(Oc1ccccc1)C(=O)Nc1ccc(C(=O)OCc2cc(=O)n3ccsc3n2)cc1 (centres undefined) | / | / | . | / | /
CC(C)(C)c1cc(C(=O)N/N=C/c2ccc(F)cc2)n(-c2ccccc2)n1 | . | . | -74.4 | ? | ?
SMILES | CHX counter | Shiga toxin inh | HCMV antiviral | Pf growth 48h | Pf growth 96h
CCOC(=O)C1CCCN(S(=O)(=O)c2ccc(C)cc2)C1 (centres undefined) | . | . | . | . | .
CC(CCc1ccccc1)NC(=O)CNC(=O)N1CC(=O)Nc2ccccc21 (centres undefined) | . | . | . | . | .
COC1C(OC(=O)/C=C/C=C/C=C/C=C/C(=O)O)CCC2(CO2)C1C1(C)OC1CC=C(C)C (centres undefined) (tested in a mixture with another compound) | / | / | . | / | /
Cc1cc(C)c[n+](CC(=O)c2cc3ccccc3oc2=O)c1 | . | . | -98 | . | .
Cc1ccsc1/C=N/NC(=O)C(=O)NCC(C)C | 41.3 | 75.9 | . | . | .
O=C(Nc1ccc(F)cc1F)c1cc(-c2ccc3c(c2)OCO3)on1 | . | . | . | . | .
O=C(COc1ccc([N+](=O)[O-])cc1)Nc1ccncc1 | . | . | . | .[5.75 µM] | ?
O=C(Nc1ccc(N2CCCCC2)cc1)c1ccccn1 | . | . | / | . | .
CC(NC(C(=O)c1ccccc1)c1ccccc1)c1ccccc1 (centres undefined) | / | / | . | / | /
Cn1c(=O)c(=O)n(C)c2cc([N+](=O)[O-])c(N3CCOCC3)cc21 | . | . | . | . | .
C/C(=C\CNc1ncnc2nc[nH]c12)CO | / | / | . | / | /
CC(C)C(=O)Nc1nnc(SCc2cc(=O)n3ccccc3n2)s1 | / | / | . | / | /
O=S(=O)(c1ccc(Br)cc1)N1CCCC1c1nc2ccccc2s1 (centres undefined) | . | . | . | 10µM | ?
O=C(Nc1ccc(Cl)c(Cl)c1)c1ccc(Cn2c(=O)[nH]c3ccsc3c2=O)cc1 | . | . | ? | . | ?
Cc1nn(-c2ccccc2)c2nc(-c3ccccc3)cc(C(=O)N3CCOCC3)c12 | . | . | . | . | 2.08µM
Cc1cccc(CN2CCSc3sccc3C2=O)c1 | . | . | ? | ? | .
O=c1[nH]c2cc3c(cc2cc1C(c1nnnn1Cc1ccccc1)N1CCCCCC1)OCCO3 (centres undefined) | . | . | . | / | ?
CC(=O)Nc1ccc2c(c1)nc1n2CCN(C2CCCCC2)C1 | 29 | . | . | . | .
CN(C)C(=O)Oc1cccc(OCc2n(C)c3ccccc3[n+]2C)c1 | . | . | . | ? | 2.9µM
CSCCC(c1nnnn1-c1ccc2c(c1)OCCO2)N1CCC(n2c(=O)[nH]c3ccccc32)CC1 (centres undefined) | / | / | -72 | / | /
Cc1ccc(N=C2NC(=O)/C(=C\c3cccs3)S2)cc1C | 28 | 72 | . | . | ?
C[C@]12CCC[C@H](O1)c1c(cc3c(c1O)C(=O)c1c(O)cc(O)cc1C3=O)O2 | / | / | . | / | /
Cc1cc(C)c(C)c(S(=O)(=O)Nc2ccc3cn[nH]c3c2)c1C | / | / | -84.3 | ? | ?
COc1cccc(N=C(N)N)c1 | . | . | . | . | .
CC(OC(=O)[C@@H](NC(=O)c1ccco1)C(C)C)C(=O)Nc1ncc(Cl)cc1Cl (some centres undefined) | / | / | . | / | /
SMILES | CHX counter | Shiga toxin inh | HCMV antiviral | Pf growth 48h | Pf growth 96h
Cc1ccc(CN2CCC=CS2(=O)=O)cc1 | / | / | . | / | /
COc1ccccc1C(=O)N/C(=N/c1nc(C)cc(C)n1)Nc1ccccc1 | 12 | . | . | . | .
CC(C)c1ccc(Nc2nc(Cl)nc(NCCO)n2)cc1 | 12 | . | . | . | ?
O=C1NC(=S)SC1=Cc1cccs1 | / | / | . | / | /
CCOC(=O)c1cc(C(C)=O)c(=O)[nH]c1C | . | . | . | . | .
CCc1ccc2[nH]c(=O)c(C(c3nnnn3CC3CCCO3)N3CCCc4ccccc43)cc2c1 (centres undefined) | . | . | . | 12µM | ?
COCc1ccc(CN2CCCC(C(=O)c3sccc3C)C2)o1 (centres undefined) | . | . | . | . | 14.7µM
